# Counter-ions that a name gives are not always drawn.
# System: Danio rerio larvae (5 dpf)
# Assay: excitability to 1-s acoustic pulses, difference vs DMSO (percentage points (treated minus DMSO)); higher = more of the behaviour than the DMSO vehicle control
# Settings: 10 µM; exposure time: 3 h pre-incubation + 3 h imaging
# Procedure: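 5-dpf wild-type zebrafish larvae were imaged in 96-well plates. They were treated with 190 Tocris FDA-approved drugs at 10 µM (1 µl/ml DMSO) for 3 h before and 3 h during imaging at 28.5 °C, 48 larvae per drug. Automated image analysis gave % time moving and optomotor responses. Values are drug group mean minus DMSO vehicle mean (n=844), in percentage points, for 10 behaviours.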
row,SMILES,excitability to 1-s acoustic pulses
1,O=C(c1ccc(OCCN2CCCCC2)cc1)c1c(-c2ccc(O)cc2)sc2cc(O)ccc12 [Raloxifene hydrochloride],9.93
2,CCCN(CCc1cccs1)[C@H]1CCc2c(O)cccc2C1 [Rotigotine hydrochloride],31.3
3,COc1ccc(Cl)cc1C(=O)NCCc1ccc(S(=O)(=O)NC(=O)NC2CCCCC2)cc1 [Glibenclamide],-0.0554
4,OCc1cc(C(O)CNCCCCCCOCCCCc2ccccc2)ccc1O (stereo not given) [Salmeterol xinafoate],12.3
5,CC(c1cc2ccccc2s1)N(O)C(N)=O (stereo not given) [Zileuton],4.34
6,OCCOCCN1CCN(C2=Nc3ccccc3Sc3ccccc32)CC1 [Quetiapine hemifumarate],9.86
7,CCCc1nc2c(C)cc(-c3nc4ccccc4n3C)cc2n1Cc1ccc(-c2ccccc2C(=O)O)cc1 [Telmisartan],12.8
8,CCOc1ccccc1OCCN[C@H](C)Cc1ccc(OC)c(S(N)(=O)=O)c1 [Tamsulosin hydrochloride],14.9
9,CN(C)CC/C=C1/c2ccccc2COc2ccc(CC(=O)O)cc21 [Olopatadine hydrochloride],3.92
10,COc1cc2nc(N3CCN(C(=O)c4ccco4)CC3)nc(N)c2cc1OC [Prazosin hydrochloride],13.5
11,CN(C)CCc1c[nH]c2ccc(C[C@H]3COC(=O)N3)cc12 [Zolmitriptan],3.25
12,CCCc1nc(C(C)(C)O)c(C(=O)O)n1Cc1ccc(-c2ccccc2-c2nnn[nH]2)cc1 [Olmesartan],-0.185
13,CCOc1cc(CC(=O)N[C@@H](CC(C)C)c2ccccc2N2CCCCC2)ccc1C(=O)O [Repaglinide],9.31
14,CN1CC(=O)N2[C@H](c3ccc4c(c3)OCO4)c3[nH]c4ccccc4c3C[C@@H]2C1=O [Tadalafil],4.84
15,CCC(C)(C)C(=O)O[C@H]1C[C@@H](C)C=C2C=C[C@H](C)[C@H](CC[C@@H]3C[C@@H](O)CC(=O)O3)[C@H]21 [Simvastatin],8.31
16,COc1cc2nccc(Oc3ccc(NC(=O)C4(C(=O)Nc5ccc(F)cc5)CC4)cc3)c2cc1OC,17.1
17,CC(C)C(=O)Nc1ccc([N+](=O)[O-])c(C(F)(F)F)c1 [Flutamide],-5.4
18,Clc1ccccc1C(c1ccccc1)(c1ccccc1)n1ccnc1 [Clotrimazole],14
19,CNCc1ccc(-c2[nH]c3cc(F)cc4c3c2CCNC4=O)cc1 [Rucaparib camsylate],12.5
20,CN(C)CCC[C@@]1(c2ccc(F)cc2)OCc2cc(C#N)ccc21 [Escitalopram oxalate],14.4

row,SMILES,excitability to 1-s acoustic pulses
1,C=C1[C@H](CO)[C@@H](O)C[C@@H]1n1cnc2c(=O)[nH]c(N)nc21 [Entecavir],-3.18
2,Nc1nc2c(ncn2COCCO)c(=O)[nH]1 [Acyclovir],0.524
3,O=c1n(CCCN2CCN(c3cccc(Cl)c3)CC2)nc2ccccn12 [Trazodone hydrochloride],18.6
4,CC1CNc2c(cccc2S(=O)(=O)N[C@@H](CCCNC(=N)N)C(=O)N2CC[C@@H](C)C[C@@H]2C(=O)O)C1 (stereo not given in full) [Argatroban],0.477
5,C=CC(=O)N1CCC[C@@H](n2nc(-c3ccc(Oc4ccccc4)cc3)c3c(N)ncnc32)C1 [Ibrutinib],-2.71
6,CCc1ccc(CCOc2ccc(CC3SC(=O)NC3=O)cc2)nc1 (stereo not given) [Pioglitazone hydrochloride],6.94
7,O=c1[nH]c(=O)n([C@H]2C[C@H](O)[C@@H](CO)O2)cc1C(F)(F)F [Trifluorothymidine],2.88
8,CC(=O)O[C@]1(C(C)=O)CC[C@H]2[C@@H]3C=C(C)C4=CC(=O)CC[C@]4(C)[C@H]3CC[C@@]21C [Megestrol Acetate],14.4
9,Cc1cccc(C)c1OCC(C)N (stereo not given) [Mexiletine hydrochloride],1.36
10,Cc1nc(-c2ccc(OCC(C)C)c(C#N)c2)sc1C(=O)O [Febuxostat],-0.372
11,O=C(O)c1cc(/N=N/c2ccc(S(=O)(=O)Nc3ccccn3)cc2)ccc1O [Sulfasalazine],-0.736
12,CC(C)(C#N)c1cc(Cn2cncn2)cc(C(C)(C)C#N)c1 [Anastrozole],3.65
13,CN(C)CCc1c[nH]c2ccc(Cn3cncn3)cc12 [Rizatriptan benzoate],-3.58
14,CCOC(=O)[C@H](CCc1ccccc1)N[C@H]1CCc2ccccc2N(CC(=O)O)C1=O [Benazepril hydrochloride],0.498
15,CC(=O)Nc1ccc(O)cc1 [Acetaminophen],-2.54
16,CC(C)OC(=O)C(C)(C)Oc1ccc(C(=O)c2ccc(Cl)cc2)cc1 [Fenofibrate],4.84
17,Cc1ccc(NC(=O)c2ccc(CN3CCN(C)CC3)cc2)cc1Nc1nccc(-c2cccnc2)n1 [Imatinib mesylate],12.7
18,CCOc1nc2cccc(C(=O)O)c2n1Cc1ccc(-c2ccccc2-c2nnn[nH]2)cc1 [Candesartan],-3.51
19,CC(C)n1c(/C=C/C(O)CC(O)CC(=O)O)c(-c2ccc(F)cc2)c2ccccc21 (stereo not given) [Fluvastatin sodium],3.77
20,CCOC(=O)[C@H](CCc1ccccc1)N[C@@H](C)C(=O)N1[C@H](C(=O)O)C[C@@H]2CCC[C@@H]21 [Ramipril],4.17
